# From PubChem BioAssay
# E-sel TNF inh = TNF alpha driven E-selectin expression inhibition; HUVEC TNFa-induced E-selectin immunofluorescence, high content; inhibition, % at 2 µM; hit rate 0.71% among 120,000; AID 1246;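 active = inhibition above the batch mean plus 3 SD, and confirmed as a hit on visual image review, cut at about 43% in these data; inconclusive = passes the inhibition cutoff but fails visual image review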;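 note: 0% = TNF-stimulated DMSO wells and 100% = unstimulated control wells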
# HUVEC tox TNFa = toxic to HUVEC cells under TNF alpha stimulation | HUVEC TNFalpha-stimulated, Hoechst cell count, imaging | cell count reduction, % at 2 µM | hit rate 0.17% among 93,000 | AID 848;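 active = cell count reduction exceeding the screen mean by over 5 SD, scaled to untreated wells per plate, cut at about 78% in these data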;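 note: cells counted after 24 h of TNF alpha exposure following the 1 h pretreatment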
# VCAM1 TNFa inh = reduces TNF alpha induced VCAM1 expression in HUVEC; HUVEC TNFa-induced VCAM-1 immunofluorescence, high-content imaging; hit rate 0.48% among 95,000; inhibition, % at 2 µM; AID 802;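 active = inhibition above the batch mean plus 3 SD, with images confirmed as a hit by eye, cut at about 37% in these data; inconclusive = inhibition above that limit but hit not confirmed in images; inactive = inhibition not above that limit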;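 note: 0% = TNF-stimulated DMSO wells and 100% = unstimulated control wells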
# cytoskel mod = cytoskeleton assembly modification | inhibition, % at 2 µM | HUVEC TNFa F-actin phalloidin imaging, high content | hit rate 0.18% among 91,000;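 active = inhibition above the batch mean plus 3 SD and confirmed as a hit by visual image inspection, cut at about 30% in these data, passing the limit was not always enough; inconclusive = above the inhibition threshold but rejected on visual inspection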
# * marks the source's active call; other numbers are inactive results; ? = inconclusive; / = no result given. Hits are enriched below; roughly 1.1% of the tested compounds scored in any of these assays.
SMILES,E-sel TNF inh,HUVEC tox TNFa,VCAM1 TNFa inh,cytoskel mod
Cc1cc(Cl)ccc1OC(C)C(=O)Nc1ccc([N+](=O)[O-])cn1 (stereo not given),-25,/,/,/
COc1ccc(/C=C/C(=O)c2cc3c(cc2N)OCO3)cc1,-28,/,/,/
COc1cc2c(=O)n(-c3ccc(C)cc3)c(=O)n(CC(=O)c3ccc4c(c3)OCO4)c2cc1OC,-5,/,/,/
CCOc1ccc(N2CC(C(=O)NCCCN3CCOCC3)CC2=O)cc1 (stereo not given),50*,5,14,-6
c1ccc(NC2=NCCCCS2)cc1,54*,2,14,4
COc1ccc(CSCC(=O)Nc2ccccc2SC)cc1,6,/,/,/
CCc1cccc(CC)c1NC(=O)C1SC(=Nc2ccccc2C)C(c2nc3ccccc3s2)=C1N (stereo not given),-1,-3,59*,-24
CC(=O)NC(Cc1c[nH]c2ccccc12)C(=O)OCC(=O)Nc1ccc2c(c1)OCO2 (stereo not given),/,-22,12,8
N#CC(C#N)=C1C=CC=CN1/C(=C\c1ccco1)C(=O)c1ccc(-c2ccccc2)cc1,93*,/,/,/
O=C(CSc1nc(C2CC2)nc2ccccc12)N1c2ccccc2Sc2ccccc21,24,-18,6,12
O=C(CSc1nnc(COc2ccccc2)o1)N1CCN(c2ccccc2)CC1,-20,0,-10,7
CC(=O)c1cccc(NC(=O)NCc2cccnc2)c1,100*,-19,-36,50*
O=C1C2CCCN2C(c2ccccc2)N1c1nccs1 (stereo not given),85*,-14,-8,3
O=C(CN1CCc2[nH]c3ccccc3c2C1)N1CCCCC1,/,-30,26,0
C=C(C)CN(CC)C(=O)CC1C(=O)NCCN1C (stereo not given),-19,/,/,/
CC(=O)Nc1ccc(S(=O)(=O)n2cnc(C)c2)cc1,9,98*,91*,-9
O=C(Nc1ccc2nsnc2c1)c1ccc2c(c1)OCO2,100*,29,29,12
CCCOC(=O)c1ccc(Oc2coc3c(CN(CC)CC)c(O)ccc3c2=O)cc1,-10,/,/,/
O=[N+]([O-])c1ccc(C(O)C23CN4CN(CN(C4)C2)C3)cc1 (stereo not given),-6,/,/,/
O=C(c1cccs1)N1CCN=C1SCc1ccccc1,44*,-2,6,-16
COc1ccc(Nc2nc(C)cc(C)c2C#N)cc1OC,59*,-4,1,-2
COc1ccc(NC(=O)C(Cl)=C(Cl)Cl)cn1,-13,/,/,/
COc1cc(NC(=O)Cn2ncc(Cl)c(Cl)c2=O)c(C)cc1[N+](=O)[O-],83*,/,/,/
Cc1nn(S(=O)(=O)c2ccccc2)c(C)c1Sc1ccc([N+](=O)[O-])cc1,/,14,10,46*
Cc1cccc(-n2nnnc2SCc2csc(-c3ccccc3)n2)c1,-4,88*,12,-6
SMILES,E-sel TNF inh,HUVEC tox TNFa,VCAM1 TNFa inh,cytoskel mod
O=C1CC(Sc2nnc(-c3ccccc3O)o2)C(=O)N1c1ccccc1 (stereo not given),70*,/,/,/
O=C(Nc1ccccc1N1CCOCC1)c1ccc(Cl)nc1,88*,/,/,/
CSCCC(NC(=O)c1ccc(C(C)(C)C)cc1)C(=O)O (stereo not given),-22,/,/,/
O=c1c2c3c(sc2nc2n1CCC2)CCC3,4,-13,15,37*
Cc1nn(-c2ccccc2)c2sc(C(=O)O)cc12,97*,/,/,/
COc1cc(CC(=O)Oc2ccc3c(c2)OCO3)cc(OC)c1OC,91*,/,/,/
CC(=O)Nc1ccc(S(=O)(=O)NC2(C(F)(F)F)C(=O)Nc3c2c(=O)n(C)c(=O)n3C)cc1 (stereo not given),5,-34,2,-3
CN1C(=O)C2(NCCc3c2[nH]c2ccccc32)c2ccccc21 (stereo not given),12,/,53*,-3
Cc1cc(C(=O)N2CCc3ccccc32)c2ccccc2n1,64*,-14,3,3
CCOc1ccc2[nH]c(=O)c(CN(CCO)C(=O)c3ccccc3F)cc2c1,-11,-44,-15,-4
O=C(Nc1ccc(F)c(F)c1)c1ccc2c(c1)OCO2,/,-17,-13,7
Clc1ccc(CNCc2cccs2)c(Cl)c1,-20,/,/,/
Cc1ccnc(N(C(=O)c2cccs2)C(=O)c2cccs2)c1,12,24,13,-3
COc1cc(C(=O)NCc2nnc(SCC(=O)N3CCCc4ccccc43)o2)cc(OC)c1OC,-15,/,/,/
CCCN1CCC(N2CCCC(C(=O)O)C2)CC1 (stereo not given),14,/,/,/
C=CCOc1c2ccc(C(=O)NCc3ccccc3OC)cc2nn1C,6,72,68*,28
CCCc1cc(=O)[nH]c(SCC(=O)NC(=O)OCC)n1,25,5,11,-2
Cc1ccc(N(C(=O)Cn2nnc(-c3ccc(F)cc3)n2)C(C(=O)NC(C)(C)C)c2ccncc2)cc1 (stereo not given),-18,/,/,/
NC(=O)CC(NC(=O)OCc1ccccc1)C(=O)O (stereo not given),-6,-22,3,5
CSc1ccc(/C=N/NC(=O)CN2CCN(Cc3ccc(C)cc3)CC2)cc1,88*,/,/,/
OCCN=C(c1ccccc1)C12CN3CN(CN(C3)C1)C2,/,-44,60*,13
COc1cccc(N=Cc2c[nH][nH]c2=O)c1,-22,-19,3,8
COc1ccc2[nH]c(C)c(CCNC(=S)Nc3cc(C)cc(C)c3)c2c1,-10,/,/,/
O=C(COc1ccc(Cl)cc1Cl)NCCCCc1ccccc1,-62,-13,-1,9
Cc1cc(C=O)c2c(c1)C=CC1(Oc3ccccc3C(=O)N1C)O2 (stereo not given),3,-22,-15,7
SMILES,E-sel TNF inh,HUVEC tox TNFa,VCAM1 TNFa inh,cytoskel mod
COc1ccc(-n2c(SCC(=O)Nc3ccc4c(c3)OCO4)nc3c(c2=O)SCC3)cc1,/,17,7,-1
CN(c1ccccc1)S(=O)(=O)c1ccc(NC(=S)NC(=O)C2CC2)cc1,-30,/,/,/
Cn1c(CNc2ccccc2O)nc2ccccc21,/,89*,59*,-5
COc1ccc(CN2CCCCC2C(=O)Nc2ccc(OC)c(OCC(C)C)c2)cc1OC (stereo not given),6,-10,97*,7
COc1ccc(Br)cc1C(=O)O,97*,/,/,/
Clc1ccc(CNc2ccc3nnc(-c4ccccc4)n3n2)cc1,76*,/,/,/
CCN(CC)C(=O)CCCC(=O)N(CC)CC,-18,/,/,/
Cc1ccnc(NC(=O)Nc2ccc3c(c2)N(C)C(=O)CS3)c1,-3,/,/,/
CCC(=O)NC(c1ccc([N+](=O)[O-])cc1)c1c(O)ccc2ccccc12 (stereo not given),100*,-8,5,-31
Cc1ccc(-n2c([O-])nc(-[n+]3ccccc3)c2C=O)cc1,/,29,10,37*
CC(C)(C)C(=O)/C(=C\c1ccc([N+](=O)[O-])cc1)n1cncn1,66*,-14,13,5
Cc1nnc(SCC(=O)N2CC(=O)Nc3ccccc32)n1C,64*,-6,-6,2
COc1cc(C2C(C#N)=C(N)Oc3cc(N(C)C)ccc32)cc2c1OCO2 (stereo not given),/,68,97*,-4
CC(C)Cn1[nH]c2c3c(ccc2c1=O)C(=O)c1ccccc1C3=O,11,-18,-5,25
Cc1nnc(SCC(=O)N(C)c2ccccc2)n1Cc1ccccc1,89*,/,/,/
CCOc1ccc(-n2c(SCC(=O)Nc3ccc(OC)cc3)nc3c(c2=O)SCC3)cc1,-13,82*,60*,7
